Data reported in PubChem BioAssay (EPA / NIEHS).
Active and inactive are the calls of the source. How the source made its calls: active means hit-call score of the fitted dose curve at least 0.9, where 1 is the maximum; inactive means score below 0.9.

Assay: CEETOX_H295R_ANDR: CeeTox H295R High-throughput Steroidogenesis Assay for Androstenedione (ANDR) (AID 2283436)
Conditions: actives raise or lower the signal
Experimental: CEETOX_H295R is a cell-based, multiplexed-readout assay that uses H295R, a human adrenal gland cell line, with measurements taken at 48 hours after chemical dosing in a 96-well plate.CEETOX_H295R_ANDR is one of 23 assay component(s) measured or calculated from the CEETOX_H295R assay. It is designed to make measurements of hormone induction, a form of inducible reporter, as detected with absorbance signals by HPLC-MS-MS technology.Data from the assay component CEETOX_H295R_ANDR was analyzed into 1 assay endpoint. This assay endpoint, CEETOX_H295R_ANDR, was analyzed with bidirectional fitting relative to DMSO as the negative control and baseline of activity. […] To generalize the intended target to other relatable targets, this assay endpoint is annotated to the steroid hormone intended target family, where the subfamily is androgens.
Cell culture and media preparation procedures were conducted in accordance with OECD Test No. 456 guidelines, with minor modifications. H295R cells (ATCC CRL-2128) were expanded for 5 passages and frozen in batches in liquid nitrogen. Prior to the steroidogenesis assay, H295R cells were thawed and passed at least 4 times. The maximum passage was 10. Cells were maintained in a 1:1 mixture of DMEM/F12 supplemented with 5ml/L ITS+ Premix (BD Bioscience) and 12.5 ml/L Nu-Serum (BD Bioscience). After seeding cells into 96-well plates at 50-60% confluency, cells were allowed to adhere overnight. […] Test chemicals were incubated for 48 hours, then the medium was removed and split into 2 vials containing approximately 75uL each, and stored at -80 C prior to hormone analysis. For steroid quantification, media samples were shipped to OpAns, LLC (Durham, NC) on dry ice, and samples were thawed to room temperature prior to liquid-liquid extraction. Steroid hormones were extracted from media samples using methyl tertbutyl ether (MTBE). An extra derivatization with dansyl chloride was included for estrogen (estrone and estradiol) detection only. Steroid hormones were separated by HPLC, eluted using a reverse phase C18 gradient with electrospray positive ionization, followed by quantification by tandem mass spectrometry (MS/MS). Data were acquired on a MassHunter Workstation Acquisition version B03.01 (Agilent Technologies, Inc.) and processed using MassHunter Quantitative Analysis for QQQ. Accuracy was determined for each hormone analyte from 3 standards to determine upper and lower limits of quantification (ULOQ and LLOQ, respectively) using a 7-point standard curve. Precision and accuracy of the extraction and quantification methods were calculated as the percent relative standard deviation (%RSD) of the spiked standards and percent spiked standard recovered, respectively. […] Test medium was removed following chemical exposure, and cell viability was evaluated in the same wells by MTT. MTT procedures were as follows: after removal of test medium, 500 uL of 0.5 mg/ml of 3-[4,5-dimethylthiazol-2-y]2,5-diphenyltetrazoliumbromide solution was added to the cells. Following a 4-hour incubation at 37 C and 5% CO2 to allow formazan-crystal formation, the MTT solution was removed and blue formazan salt crystals were solubilized using 500uL anhydrous isopropanol with shaking for 20 minutes. Absorbance was read at 570 and 650nm using a Packard Fusion microplate reader. Background correction of absorbance units was used to determine percent change relative to controls. […] When a test chemical reduced cell viability to 20% - 70%, the test chemical was diluted 10-fold and re-evaluated, but if cell viability was <20%, then the test chemical was diluted 100-fold and re-evaluated. Test chemical dilutions were made until cell viability was >/=70%. MTT assays were also conducted for duplicates of all concentrations of chemicals tested in concentration-response studies.

Q: With `O=c1c(-c2ccc(O)cc2)coc2cc(O)cc(O)c12` as the compound, how does the AC50 read?
A: 14.1 µM (active)

Q: For `NC(=O)c1nc(-c2cccc(-c3cc(F)ccc3OCC(F)(F)C(F)(F)F)c2)n[nH]1`, which outcome is on record?
A: inactive

Q: With `CCCCOC(=O)c1ccc(O)cc1` as the compound, how does the outcome read?
A: inactive

Q: Which AC50 does the source give for `Oc1ccc2ccccc2c1` here?
A: 76.7 µM (active)

Q: With `CCCCCCCCN(C)CCCCCCCC` as the compound, how does the outcome read?
A: inactive
